Experiment [1] deals with Cytochrome P450 3A7 (Homo sapiens) (UniProt P24462). The experiment in a line: Cytochrome P450 family 3 subfamily A member 7 (CYP3A7) small molecule antagonists: luciferase biochemical qHTS assay (AID 1963596). Note: nearly all actives have a fitted effect of over 40% in size. Note: potency is the fitted concentration of half-maximal effect. In short, it runs like this: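 Enzyme-substrate mix + cpd (DMSO), 10 min RT; + NADPH regen system, 1 h RT; + luciferin detection reagent, 20 min RT; luminescence read. Proluciferin substrate, P450-Glo format, 1536-well qHTS.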

Experiment [2] is described as follows: Viability qHTS for spleen associated tyrosine kinase inhibitor (SYKi) naive MV4-11 cells (AID 1963823). Note: nearly all actives have a fitted effect of over 40% in size. Note: potency is the fitted concentration of half-maximal effect. The essentials:
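SYKi-naive MV4-11 AML cells, 500 per well, were exposed to library compounds for 72 hr at 37 C, 5% CO2. Viability was then read by CellTiter-Glo luminescence after 10 min at room temperature.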

Experiment [3] is described as follows: Quantitative highthroughput screen to assess conditional lethalithy of NOMO1 cells grown in RPMI1640 with untreated serum (RPMI+s) (AID 1963876).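 Note: 100% = DMSO wells and 0% = empty wells without cells; nearly all actives have a fitted effect of over 35% in size.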 The essentials: (§1)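 Each medium arm—HPLM with 10% dialyzed FBS, or RPMI1640 with 5 mM glucose and 10% untreated or dialyzed FBS—was screened against an 11-point, 3-fold compound titration for 48 h at 37 °C, with CellTiter-Glo luminescence as endpoint.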

Experiment [4] is described as follows: Quantitative highthroughput screen to assess conditional lethalithy of NOMO1 cells grown in RPMI1640 with dialyzed fetal bovine serum (RPMI+ds) (AID 1963877).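 Note: series mostly up to about 46 µM; 100% = DMSO control wells and 0% = empty wells; nearly all actives have a fitted effect of over 30% in size.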 The essentials:
as §1

A short description of experiment [5]: Quantitative highthroughput screen to assess conditional lethalithy of NOMO1 cells grown in Human Plasma-Like Medium with dialyzed fetal bovine serum (HPLM+ds) (AID 1963878).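 Note: 100% = DMSO wells and 0% = empty wells on each plate; nearly all actives have a fitted effect of over 35% in size.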 The essentials: as §1
Experiment [6] in a line: Quantitative highthroughput screen to assess conditional lethalithy of P12 Ichikawa cells grown in Human Plasma-Like Medium with dialyzed fetal bovine serum (HPLM+ds) (AID 1963879). Note: series mostly up to about 46 µM; nearly all actives have a fitted effect of over 35% in size. To be noted: Potency: viability. The essentials: as §1
Experiment [7] is described as follows: Quantitative highthroughput screen to assess conditional lethalithy of P12 Ichikawa cells grown in RPMI1640 with dialyzed fetal bovine serum (RPMI+ds) (AID 1963880).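 Note: 100% = DMSO wells and 0% = empty wells on each plate; nearly all actives have a fitted effect of over 35% in size.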 To be noted: Potency: P12-Ichikawa viability. In short, it runs like this: as §1
Experiment [8] in a line: Quantitative highthroughput screen to assess conditional lethalithy of SEM cells grown in RPMI1640 with unreated serum (RPMI+s) (AID 1963883). In short, it runs like this:
as §1

Experiment [9] is described as follows: Quantitative highthroughput screen to assess conditional lethalithy of SEM cells grown in RPMI1640 with dialyzed fetal bovine serum (RPMI+ds) (AID 1963884). The essentials: as §1
The nature of experiment [10]: Cellular viability qHTS for adrenocortical cancer (ACC) cell line SW-13 (AID 1963989).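 For activity (max response): cells grown in serum-free medium with ITS supplement; % is set by controls: 0 for no effect and ±100 for the full control effect.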 Note: nearly all actives have a fitted effect of over 65% in size. Note: potency is the fitted concentration of half-maximal effect. The settings on record: SW-13 ACC cells viability, CellTiter-Glo, 48 h; activity (max response): hits give low values. In short, it runs like this: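 SW-13 cells in ITS-supplemented serum-free DMEM were plated overnight, then exposed for 48 h at 37C to compound titrations (up to 46 uM final). Viability was read by CellTiter-Glo luminescence; four-parameter logistic fits gave IC50 and efficacy.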

A short description of experiment [11]: Cellular viability qHTS for adrenocortical cancer (ACC) cell line NCI-H295R (AID 1963990). Note: nearly all actives have a fitted effect of over 60% in size. Note: potency is the fitted concentration of half-maximal effect. In short, it runs like this:
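Luminescent ATP read-out (CellTiter-Glo, 20 min RT) after 48 h drug exposure of NCI-H295R cells; a titration up to 46 uM final. Data normalized to doxorubicin (100% inhibition) and DMSO (0%); 4-parameter fit gives IC50, max response.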

Experiment [12] in a line: Viability qHTS for spleen associated tyrosine kinase inhibitor (SYKi) drug resistant MV4-11 cells (AID 1963824). Note: nearly all actives have a fitted effect of over 35% in size. The essentials:
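CellTiter-Glo luminescence, read 10 min after reagent addition, reports viability after a 72 hr compound exposure. Cells are an MV4-11 line made resistant to SYK inhibition, seeded at 500 per well onto compound-containing plates.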

Structures are written as SMILES. Where “and” joins values, the source holds several entries; their conditions need not be identical. Equal entries are not always repeated. Results filed as inconclusive are left out. A number with no mark means an inactive call. Calls of active or inactive are those of the source. Calls come from the whole dose curve; as a rule, active = well fitted curve in the direction sought with a large enough effect; inconclusive = small, poorly fitted or top-dose-only effect, or another doubt; inactive = no such curve, though single readings can be large; an effect the other way counts as inactive or inconclusive.

Chain of Cytochrome P450 3A7 (Homo sapiens) (P24462 whole entry, looked up): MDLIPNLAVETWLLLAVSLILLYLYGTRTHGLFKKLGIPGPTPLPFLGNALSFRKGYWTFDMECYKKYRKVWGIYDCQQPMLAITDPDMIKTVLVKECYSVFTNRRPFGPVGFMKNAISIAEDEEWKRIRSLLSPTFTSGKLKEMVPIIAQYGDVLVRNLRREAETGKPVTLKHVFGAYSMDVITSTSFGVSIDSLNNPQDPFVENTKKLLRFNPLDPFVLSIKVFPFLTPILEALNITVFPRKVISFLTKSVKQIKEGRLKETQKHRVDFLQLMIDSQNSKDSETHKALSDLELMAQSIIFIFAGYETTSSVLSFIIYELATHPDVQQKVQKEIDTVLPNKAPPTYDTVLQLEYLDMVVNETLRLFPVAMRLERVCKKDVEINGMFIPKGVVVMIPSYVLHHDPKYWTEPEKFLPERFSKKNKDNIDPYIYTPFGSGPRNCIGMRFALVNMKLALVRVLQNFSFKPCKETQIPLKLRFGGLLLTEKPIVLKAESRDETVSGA

Regarding `COc1ccccc1OCC(O)CN1CCN(CC(=O)Nc2c(C)cccc2C)CC1` (configuration not stated), the Potency result in experiment [1], in experiment [2], in experiment [3], in [4], in experiment [5] and in experiment [6] was “inactive” in each case. The Potency entry in [7], in experiment [8], in experiment [9] and in experiment [11] was “inactive” in each case. Moreover, the activity (max response) in experiment [10] is 1.47% and 6.99%.
`CCCn1cnc2c1c(=O)n(CCCCC(C)=O)c(=O)n2C`: the Potency result in experiment [1], in experiment [2], in experiment [12] and in [11] was “inactive” each time.
For the compound `CCOC(=O)Cn1cccc1-c1nc(-c2ccc(OC)cc2)c(-c2ccc(OC)cc2)s1`, in experiment [1], the Potency result was “inactive”. For the same compound, the Potency in experiment [2] was 9.44 µM (active). For the same compound, the activity (max response) in experiment [10] was 9.49%.
Turning to `Cc1c(NC(=O)c2cccnc2)c(=O)n(-c2ccccc2)n1C`, the Potency entry in experiment [1], in experiment [2], in experiment [12] and in experiment [11] was “inactive” throughout.
For `C[C@H]1[C@H](NC(=O)/C(=N/OC(C)(C)C(=O)O)c2csc(N)n2)C(=O)N1S(=O)(=O)O` (stereo in doubt), the Potency entry in experiment [1], in [2], in experiment [12] and in [11] was “inactive” throughout.
In the case of `Cc1cccc(C)c1NC(=O)c1cc(S(N)(=O)=O)c(Cl)cc1O`, the Potency result in experiment [1], in [2] and in experiment [11] was “inactive” in each case. Moreover, the activity (max response) in [10] is 10.1%.
`CN(C)CCN1CCN(c2cccc(Cl)c2)C1=O`: the Potency entry in experiment [1], in [2] and in experiment [11] was “inactive” throughout. In [10], the activity (max response) is 10.1%.
`NCCNCCNCCN`: the Potency entry in experiment [1], in experiment [2] and in [11] was “inactive” each time. Also, the activity (max response) in [10] was 13.6%.
As for `CN(C)CCN(Cc1ccccc1)c1ccccn1`, the Potency in experiment [1] was 6.92 µM (active). Also, in experiment [2], the Potency result is “inactive”. In addition, the activity (max response) in experiment [10] was -3.06%.
`CCc1cccc(CC)c1NC(=O)CN(CC(=O)O)CC(=O)O`: the Potency entry in experiment [1], in [2] and in [11] was “inactive” in each case. Also, the activity (max response) in [10] is 1.3%.
In the case of `O=C(O)CCCCC1CCSS1` (configuration not stated), the Potency entry in experiment [1], in experiment [2] and in experiment [11] was “inactive” throughout. Besides, the activity (max response) in [10] is 9%.
Take `CCCCN=C(N)NC(=N)N`: the result in experiment [1] was inactive. For the same compound, the Potency result in experiment [2] and in experiment [11] was “inactive” in each case. In addition, the activity (max response) in [10] was 17.9%.
For `CCN1CCN(C(=O)N[C@@H](C(=O)N[C@@H]2C(=O)N3[C@@H]2SC(C)(C)[C@H]3C(=O)O)c2ccccc2)C(=O)C1=O`, the Potency entry in [1], in experiment [2] and in experiment [11] was “inactive” throughout. The activity (max response) in [10] is 12.1%.
Consider `CCCCCCCCOc1ccc(C(=O)c2ccccc2)c(O)c1`, for which the Potency entry in experiment [1], in experiment [2] and in [11] was “inactive” throughout. The activity (max response) in experiment [10] is 12.8%.
`OC1(c2ccccc2)CCNCC1`: the Potency entry in experiment [1], in [2] and in experiment [11] was “inactive” in each case. In addition, the activity (max response) in experiment [10] was 4.15%.
Regarding `CN(C)CCOC(C)(c1ccccc1)c1ccccn1` (configuration not stated), the Potency entry in [1], in experiment [2] and in [11] was “inactive” each time. The activity (max response) in experiment [10] was 14.2%.
Take `COc1cc(C(=O)N2CCOCC2)cc(OC)c1OC`: the Potency result in experiment [1], in [2] and in experiment [11] was “inactive” throughout. Besides, the activity (max response) in experiment [10] was 1.89%.
As for `O=C(O)CN(CCN(CC(=O)O)CC(=O)O)CCN(CC(=O)O)CC(=O)O`, the Potency entry in experiment [1] and in experiment [2] was “inactive” in each case. In addition, the activity (max response) in experiment [10] was 9.05%.
`O=c1ccn([C@@H]2O[C@H](CO)[C@@H](O)[C@H]2O)c(=O)[nH]1`: the Potency result in [1], in experiment [2] and in experiment [11] was “inactive” each time. Further, the activity (max response) in experiment [10] is -5.6%.
Regarding `Cc1c(Nc2ncccc2C(=O)O)cccc1C(F)(F)F`, the Potency result in [1] and in experiment [2] was “inactive” each time. The activity (max response) in experiment [10] is -9.06%.
Take `COc1cc(C(=O)NCCCCCC(=O)O)cc(OC)c1OC`: the Potency entry in experiment [1], in experiment [2] and in [11] was “inactive” in each case. Also, in experiment [10], the activity (max response) is 6.24%.
For the compound `Cc1cc(NS(=O)(=O)c2ccc(N)cc2)no1`, the Potency result in [1], in experiment [2] and in experiment [11] was “inactive” each time. The activity (max response) in experiment [10] is 13.2%.
`CN(C)CCOC(=O)C(c1ccccc1)C1(O)CCCC1` (configuration not stated): the Potency result in experiment [1] and in [2] was “inactive” each time. In addition, in experiment [10], the activity (max response) was 6.08%.
On to `CC[N+](C)(CC)CCOC(=O)C1c2ccccc2Oc2ccccc21`, for which the Potency entry in experiment [1], in [2] and in experiment [11] was “inactive” throughout. Moreover, the activity (max response) in experiment [10] is -11.3%.
Regarding `CC(O)CCCCn1c(=O)c2c(ncn2C)n(C)c1=O` (configuration not stated), the Potency result in [1] and in experiment [2] was “inactive” in each case. For the same compound, in [10], the activity (max response) was 7.24%.
As for `CN(C)C/C=C(/c1ccc(Br)cc1)c1cccnc1`, the Potency entry in experiment [1], in [2] and in [11] was “inactive” in each case. Further, the activity (max response) in experiment [10] is 3.23%.
Take `Cc1cn([C@H]2C[C@H](F)[C@@H](CO)O2)c(=O)[nH]c1=O`: the Potency result in experiment [1] and in experiment [2] was “inactive” in each case. Further, the activity (max response) in experiment [10] was 3.39%.
As to `CC(C)(C)c1nnc(NS(=O)(=O)c2ccccc2)s1`, the Potency entry in experiment [1], in [2] and in experiment [11] was “inactive” in each case. In addition, in experiment [10], the activity (max response) is 4.7%.
For the compound `CCN1CCN(Cc2ccc(NC(=O)Nc3ccc(Oc4cc(NC)ncn4)cc3)cc2C(F)(F)F)CC1`, the Potency entry in experiment [1] and in [2] was “inactive” throughout. The Potency in experiment [10] was 3.98 µM (active); in [11], 10 µM (active).
In the case of `CCN(CC)CC1CCCCN1CC(=O)N1c2ccccc2C(=O)Nc2cccnc21` (configuration not stated), the Potency result in [1], in [2] and in [11] was “inactive” each time. In addition, the activity (max response) in experiment [10] was -3.91%.
In the case of `Cc1nnc(C(C)C)n1C1CC2CCC(C1)N2CC[C@H](NC(=O)C1CCC(F)(F)CC1)c1ccccc1` (some centres not stated), the Potency result in experiment [1], in experiment [2] and in [11] was “inactive” throughout. In addition, the activity (max response) in [10] is 2.32%.
Consider `O=C1Nc2cc(Cl)ccc2Oc2ccccc21`, for which the Potency entry in experiment [1], in experiment [2] and in experiment [11] was “inactive” throughout. Further, in [10], the activity (max response) is -3.37%.
As to `O=C(O)CCC(=O)OC[C@@H](NC(=O)C(Cl)Cl)[C@H](O)c1ccc([N+](=O)[O-])cc1`, the Potency entry in [1], in [2] and in experiment [11] was “inactive” throughout. The activity (max response) in [10] is -6.44%.
As to `O=C(c1ccccc1)C(O)c1ccccc1` (configuration not stated), the Potency entry in experiment [1], in experiment [2] and in [11] was “inactive” in each case. Further, the activity (max response) in experiment [10] is 11.7%.
As to `CCC(C(=O)O)c1ccc(N2Cc3ccccc3C2=O)cc1` (configuration not stated), the Potency entry in [1], in [2] and in experiment [11] was “inactive” in each case. For the same compound, in experiment [10], the activity (max response) was 5.42%.
Consider `NC(N)=NC(N)=NCCc1ccccc1`, for which the Potency result in experiment [1] and in experiment [11] was “inactive” in each case. Moreover, the Potency in experiment [2] was 11.8 µM (active). Further, in experiment [10], the activity (max response) was -8.99%.
Take `Cc1onc(-c2ccccc2)c1C(=O)Cl`: the Potency result in experiment [1], in experiment [2] and in experiment [11] was “inactive” throughout. For the same compound, the activity (max response) in [10] was 12.7%.
On to `CC(=O)c1ccc(S(=O)(=O)NC(=O)NC2CCCCC2)cc1`, for which the Potency result in experiment [1], in [2] and in [11] was “inactive” throughout. The activity (max response) in [10] was 9.54%.

For the origin of these results see PubChem BioAssay (NCATS).
